Source: PubChem BioAssay AID1376 (SRMLSC, 2008)
Screen size: about 220,000 compounds; about 530 (0.24%) were called active. The sample holds actives, similar compounds and a random draw of the others, so the mix is not that of the screen. Entries with a potency or affinity are not part of this list. Unmarked numbers belong to inactive results. Cut-off read from the data, not from the text of the source: active = inhibition above about 13%; inconclusive = no clear call, values can overlap the other calls; inactive = below that.

Molecular target: Bifunctional protein GlmU (Mycobacterium tuberculosis (strain ATCC 25618 / H37Rv)) (UniProt P9WMN3)
Sequence (P9WMN3 whole entry, looked up): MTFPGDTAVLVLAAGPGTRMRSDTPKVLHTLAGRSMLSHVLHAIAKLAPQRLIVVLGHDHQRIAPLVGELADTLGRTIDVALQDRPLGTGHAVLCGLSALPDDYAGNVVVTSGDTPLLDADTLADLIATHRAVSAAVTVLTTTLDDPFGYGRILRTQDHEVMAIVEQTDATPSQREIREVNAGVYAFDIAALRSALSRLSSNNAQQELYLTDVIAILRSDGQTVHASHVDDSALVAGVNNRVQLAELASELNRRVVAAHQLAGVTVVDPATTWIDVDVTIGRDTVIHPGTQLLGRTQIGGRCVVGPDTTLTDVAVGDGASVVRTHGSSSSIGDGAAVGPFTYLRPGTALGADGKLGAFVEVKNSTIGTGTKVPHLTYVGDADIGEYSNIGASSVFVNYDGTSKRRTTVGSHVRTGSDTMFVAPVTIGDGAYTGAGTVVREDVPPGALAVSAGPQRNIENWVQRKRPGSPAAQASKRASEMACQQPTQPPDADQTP
Assay: inhibition of mycobacterial GlmU enzyme – biochemical, glucosamine-1-phosphate acetyltransferase (AID 1376);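 note: 0% = complete reaction with vehicle and 100% = reaction without substrate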
Settings: M. tuberculosis GlmU acetyltransferase enzyme assay; active compounds read high;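 tested at 30 µM in the primary screen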

SMILES | inhibition
COc1ccc(/C=C2\SC(=O)N(CC(=O)NNC(=O)c3ccccc3O)C2=O)cc1OC | 13.8% (active)
CCC(=O)OCCNc1cc(Sc2nccn2C)c2nonc2c1[N+](=O)[O-] | 12.7%
COc1cc2c(cc1NS(=O)(=O)N1CCCCC1)oc1ccccc12 | 14.6% (active)
Cc1ccc(N=Nc2c(=O)[nH]n3c(=O)cc(C)[nH]c23)cc1 | 9.14%
O=C1N=c2ccc(Br)cc2=C1c1sc(=S)n(NS(=O)(=O)c2ccccc2)c1O | 13.8% (active)
C#CC[N+]1(CC#Cc2ccccc2)CCOCC1 | -6.07%
CC(=O)Nc1ccc(/C=C(\C#N)C(=O)NC2CCCCC2C)cc1 (stereo not given) | 3.98%
COc1ccc(Cl)cc1S(=O)(=O)NC1CC(C)(C)NC(C)(C)C1 | 4.3%
CC(c1ccccc1)C1CC(=O)N(c2ccc(C(=O)O)cc2)C1=O (stereo not given) | -1.47%
CN1CCN(C(c2cccnc2)c2ccc3cccnc3c2O)CC1 (stereo not given) | -1.35%
NS(=O)(=O)c1ccc(NC(=O)CSc2nc3ccccc3[nH]2)cc1 | 13.4% (active)
CCN(CC)c1ccc(/C=c2\sc3nc4ccccc4n3c2=O)c(O)c1 | -2.52%
Cc1ccc(/C=C2\SC(=S)N(C(Cc3ccccc3)C(=O)O)C2=O)cc1 (stereo not given) | 5.14%
COc1cccc2c(=O)n(CC(=O)N3CCc4ccccc43)ccc12 | 1.33%
CN1CCSc2ccc(C(=O)Nc3cc(F)ccc3F)cc21 | -5.68%
COC(=O)/C(C(C)=O)=C(/C=C/C=C/N(C)C)N(C)C | 6.24%
Cc1ccccc1/C=N/NC(=O)Cc1ccc(Cl)cc1 | 0.8%
Cc1c(Br)c(=O)oc2c(Br)c(O)ccc12 | 4.5%
O=C(O)C(Cc1ccccc1)N1C(=O)/C(=C/c2ccccc2)SC1=S (stereo not given) | 7.96%
Cc1c(Cl)c([N+](=O)[O-])nn1CCCC(=O)Nc1cccc(Cl)c1Cl | -3.35%
COc1ccc(C2(C)NC(=O)N(CC(=O)Nc3ccc(-c4nc5ccc(C)cc5s4)cc3)C2=O)cc1 (stereo not given) | -4.16%
Cc1ccc(-c2ccccc2)n1-c1cccc(C(=O)O)c1 | 5.34%
Cc1ccc(C(=O)O)cc1-c1ccc(C=C2C(=O)c3ccccc3C2=O)o1 | 11.7%
CN(C)c1cc(Nc2cccc(O)c2)c([N+](=O)[O-])c2nonc12 | -3.39%
CC(=O)Nc1ccccc1C(=O)C(=O)Nc1ccc(C)c(C)c1 | -3.19%

SMILES | inhibition
O=C(O)c1ccc(NS(=O)(=O)c2ccc3c(c2)C2C=CCC2C(c2ccccc2F)N3)cc1 (stereo not given) | 25.9%
N#Cc1ccccc1NC1=CC(=O)CCC1 | -6.37%
CC(=O)NC1=NC(=O)/C(=C/c2cc(C)n(-c3ccc(NC(C)=O)cc3)c2C)S1 | 3.45%
O=c1[nH]c(/C=C\c2cccs2)nc(O)c1[N+](=O)[O-] | 2.4%
CCNC(=O)CCS(=O)(=O)c1ccc2ccccc2c1 | 5.84%
C#CCNC(=O)C1CCN(c2cc(C)nc(-c3ccccc3)n2)CC1 | -1.53%
CCc1nnc(NC(=O)CSc2nc(-c3ccccc3)nc3ccccc23)s1 | -1.88%
COC(C[C@@H]1O[C@@H]1C(=O)[C@H](C)OCc1ccccc1)OC | -0.47%
COCCCNC(=O)/C(C#N)=C/c1ccc(F)cc1 | -2.31%
CC(C)C/C=C1\CCc2c([nH]c3ccccc23)C1=O | -1.01%
Cc1ccc(S(=O)(=O)Nc2nccs2)cc1[N+](=O)[O-] | -3.62%
CCS(=O)(=O)Nc1ccc(-c2nc3cccnc3s2)cc1 | 0.1%
CSc1ncccc1C(=O)OCC(=O)NC1CCS(=O)(=O)C1 (stereo not given) | 3.34%
Cn1c(SCC(N)=O)nnc1C1CCN(C(=O)NCc2ccccc2)CC1 | 2.81%
O=C1NC(CCc2ccccc2)C(=O)N1Cc1ccccc1Cl (stereo not given) | -2.29%
CCN1C(=O)CC(N2CCOCC2)C1=O (stereo not given) | -3.77%
COc1ccc(-c2nc3scc(-c4ccccc4)n3n2)cc1 | 5.16%
CC(=O)c1ccc(NC(=O)CSc2nnc(-c3ccco3)c(-c3ccco3)n2)cc1 | 9.28%
Cc1ccc(NC(=O)CN2C(=O)S/C(=C\c3cc(C)n(-c4cccc(C(=O)O)c4)c3C)C2=O)cc1 | 0.24%
O=C(O)CCSCC(=O)c1ccc2c(c1)OCCO2 | -0.32%
O=c1c2ccccc2nc(N2CCCC2)n1-c1ccc(Cl)cc1 | 3.51%
CCc1ccc2[nH]c(=O)c(CN(CCN(CC)CC)C(=O)NC3CCCCC3)cc2c1 | -7.06%
CCOC(=O)c1cnc2c(-c3ccc(Cl)cc3)c(C)nn2c1N | -0.25%
CCNc1cc(Nc2c(C)n(C)n(-c3ccccc3)c2=O)c([N+](=O)[O-])c2nonc12 | 2.95%
C=CCOc1ccc(Br)cc1/C=N/O | -4.35%
